Records with an inconclusive call do not appear. Active and inactive are the calls of the source. The call rests on the fitted dose curve; in most records, active means well fitted inhibition curve with a large enough effect; inconclusive means small, poorly fitted or top-dose-only effect; inactive means flat fitted curve, though single readings scatter.

This assay can be described thus: Identification of antibody-drug conjugate (ADC) payloads which are substrates of ATP-binding cassette drug efflux transporters: ABCB1-HEK293-MDR-19 cell line. The following applies: HEK293 ABCB1 (MDR-19) viability, CellTiter-Glo, 48 h. From the text: Antibody-drug conjugates (ADCs) feature an antibody recognizing a specific protein joined to a potent toxic payload. Numerous antibody-drug conjugates have received FDA approval; however, clinical resistance arises. Resistance mechanisms include decreased expression or mutation of the antibody target, impaired payload release, or increased expression of ATP-binding cassette (ABC) efflux transporters associated with multidrug resistance. We therefore sought to characterize the interaction of ABC multidrug transporters with ADC payloads. We performed a high-throughput screen with 27 common ADC payloads using cells lines expressing ABC transporters P-glycoprotein (P-gp, encoded by ABCB1) or ABCG2 (encoded by ABCG2). Confirmatory assays were also performed using cells transfected to express P-gp, ABCG2, or MRP1 (encoded by ABCC1). Several commonly used ADC payloads were substrates of P-gp, including calicheamicin gamma1, monomethyl auristatin E, DM1, and DM4. All the pyrrolobenzodiazepines tested - SJG136, SGD-1882, SG2057, and SG3199 - were substrates of P-gp, ABCG2, and MRP1. […] These findings highlight the risk of transporter-mediated resistance with certain ADC payloads and underscore the importance of selecting payloads that evade ABC transporter recognition in future ADC development.
HEK-293 cells were transfected with empty vector (pcDNA) or vector containing the human ABCB1 (MDR-19), ABCG2 (R-5), or ABCC1 gene (MRP1) and were maintained in EMEM with 2 mg/mL G418 added to maintain transporter expression. The HeLa derivative KB-3-1 and the P-gp overexpressing KB-8-5-11 subline were maintained in DMEM; KB-8-5-11 additionally received 100 ng/mL colchicine. H460 parental cells were obtained from the Division of Cancer Treatment and Diagnosis Tumor Repository, National Cancer Institute at Frederick, MD and were cultured in RPMI. The ABCG2 expressing subline H460 MX20 was generated by selecting H460 cells in 20 nM mitoxantrone. Media in all cases was supplemented with 10% FBS and 1% penicillin-streptomycin. We explored 27 common ADC payloads, in two orthogonal, paired cell line sets-a drug selected and transfected set for each transporter--to identify substrates of the ABC transporters P-gp and ABCG2. Compounds were sourced from Levena Biopharma (San Diego, CA), Selleck Chem (Houston, TX), ChemieTek (Indianapolis, IN), or Microsource Discovery Systems (Gaylordsville, CT). Screening was performed as previously described. Briefly, cells were plated at a density of 500 cells/well in 1536 well plates with compounds added using a 1536-head pin tool (Kalypsys, San Diego CA). Cells were incubated with cytotoxic drugs and processed with CellTiter Glo reagent (Promega, Madison, WI) to determine viability after 48 hours. P-gp substrates were identified by comparing compound activity between paired sets of low-expressing (sensitive) and over-expressing (resistant) cell lines.

In the case of `CN(C)CCOc1ccc2[nH]c(C(=O)N3C[C@@H](CCl)c4c3cc(O)c3ccccc43)cc2c1`, the Potency is 0.4 nM (active).

Turning to `COc1cccc2c1C(=O)c1c(O)c3c(c(O)c1C2=O)C[C@@](O)(C(=O)CO)C[C@@H]3O[C@H]1C[C@H]2[C@H](O[C@@H]3[C@@H](OC)OCCN32)[C@H](C)O1`, the Potency was 0.0941 nM (active).

With `COc1cc2cc(c1Cl)N(C)C(=O)C[C@H](O)[C@]1(C)O[C@H]1[C@H](C)C1C[C@@](O)(NC(=O)O1)[C@H](OC)/C=C/C=C(\C)C2`, the Potency was 2980 nM (active).

Regarding `CCc1c2c(nc3ccc(O)cc13)-c1cc3c(c(=O)n1C2)COC(=O)[C@]3(O)CC`, the Potency is 11.8 nM (active).

In the case of `COC(=O)c1cc2c3c(cc(O)c2[nH]1)N(C(=O)c1cc2cc(OC)c(OC)c(OC)c2[nH]1)CC3CCl` (centres undefined), the Potency was 0.5 nM (active).

Regarding `CCN(C(C)=O)[C@H]1CO[C@@H](O[C@H]2[C@H](O[C@H]3C#C/C=C\C#C[C@]4(O)CC(=O)C(NC(=O)OC)=C3/C4=C\CSSSC)O[C@H](C)[C@@H](NO[C@H]3C[C@H](O)[C@H](SC(=O)c4c(C)c(I)c(O[C@@H]5O[C@@H](C)[C@H](O)[C@@H](OC)[C@H]5O)c(OC)c4OC)[C@@H](C)O3)[C@@H]2O)C[C@@H]1OC`, the Potency is 748 nM (active).

In the case of `COc1cccc2c1C(=O)c1c(O)c3c(c(O)c1C2=O)C[C@@](O)(C(=O)CO)C[C@@H]3O[C@H]1C[C@H](N)[C@H](O)[C@H](C)O1`, the Potency was 748 nM (active).

`CC(C)(C)OC(=O)Nc1ccc2[nH]c(C(=O)N3C[C@@H](CCl)c4c3cc(O)c3ccccc43)cc2c1`: the Potency is 9.4 nM (active).

Turning to `CCN[C@H]1CO[C@@H](O[C@H]2[C@H](O[C@H]3C#C/C=C\C#C[C@]4(O)CC(=O)C(NC(=O)OC)=C3/C4=C\CSSSC)O[C@H](C)[C@@H](NO[C@H]3C[C@H](O)[C@H](SC(=O)c4c(C)c(I)c(O[C@@H]5O[C@@H](C)[C@H](O)[C@@H](OC)[C@H]5O)c(OC)c4OC)[C@@H](C)O3)[C@@H]2O)C[C@@H]1OC`, the Potency is 14.9 nM (active).
